Bioassay records: PubChem, NMMLSC
RGS16-Gao = modulates binding between human RGS16 and Galphao; bead-based flow cytometry RGS16-Galphao binding, fluorescence; actives lie on both sides; binding response (% of control), % at 10 µM; 220,000 tested, 0.38% active; AID 1441; call rule not given here;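 also: Galphao activated by GDP with aluminum fluoride before binding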
Target sequence (O15492 whole entry, looked up): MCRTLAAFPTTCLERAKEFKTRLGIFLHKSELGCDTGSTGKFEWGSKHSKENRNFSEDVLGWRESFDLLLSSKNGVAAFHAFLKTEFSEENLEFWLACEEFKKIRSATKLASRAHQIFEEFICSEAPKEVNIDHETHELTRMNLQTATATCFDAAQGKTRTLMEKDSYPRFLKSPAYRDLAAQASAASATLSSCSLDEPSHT
Target sequence (P09471 whole entry, looked up): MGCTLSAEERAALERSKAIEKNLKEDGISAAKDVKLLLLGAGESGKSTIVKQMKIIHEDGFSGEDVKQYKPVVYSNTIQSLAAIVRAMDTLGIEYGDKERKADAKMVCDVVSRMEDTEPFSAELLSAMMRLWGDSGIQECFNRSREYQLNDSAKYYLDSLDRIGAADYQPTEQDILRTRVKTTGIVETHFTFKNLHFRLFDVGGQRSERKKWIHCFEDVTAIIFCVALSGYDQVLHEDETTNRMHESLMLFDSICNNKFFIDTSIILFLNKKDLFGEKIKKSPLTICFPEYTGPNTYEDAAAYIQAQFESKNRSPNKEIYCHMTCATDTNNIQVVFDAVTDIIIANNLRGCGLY
Avidin fluor = avidin bead compound fluorescence profile | fluorescence (KMESF) at 10 µM | AID 1775 | 220,000 tested, 0.38% active | Avidin beads, compound fluorescence 488/530 nm, flow cytometry; hits give high values; in the data active = fluorescence above about 47
RGS7-Gao reg = modulates binding of RGS7 to human Galphao; Multiplexed bead flow cytometry; actives lie on both sides; binding response (% of control), % at 10 µM; 220,000 tested, 0.35% active; AID 1439; in the data active = binding response below about 49% or above about 150%; inconclusive = no clear call, values can overlap the other calls; inactive = in between;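 also: fluorescent Galphao held in activated GDP-AlF4 state binding bead-coupled RGS7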
Target sequence (P09471 whole entry, looked up): as above
RGS4-Gao reg = human RGS4-Galphao interaction regulation; P09471; Multiplexed bead flow cytometry, RGS4-Galphao binding; actives lie on both sides; binding response (% of control), % at 10 µM; 220,000 tested, 0.33% active; AID 1415; in the data active = binding response below about 49% or above about 150%; inactive = in between;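 also: fluorescent Galphao activated with aluminum fluoride binding bead-coupled RGS4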
RGS8-Gao reg = human RGS8-Galphao interaction regulation | P09471 | multiplexed bead flow cytometry, RGS8-Galphao binding; actives lie on both sides | response (percent of control binding), % at 10 µM | 220,000 tested, 0.34% active | AID 1423; in the data active = response below about 60% or above about 140%; inactive = in between;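 also: Galphao activated as the GDP aluminium fluoride complex binding bead-coupled RGS8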
GSH bead fluor = GSH bead compound fluorescence profile. 190,000 tested, 0.25% active. GSH beads flow cytometry, compound fluorescence 488/530 nm; hits give high values. fluorescence (KMESF) at 10 µM; in the data active = fluorescence above about 89;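 also: glutathione beads carrying GST-tagged Bcl family fusion proteins plus one bare bead set; values are compound well signal with DMSO vehicle wells as background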
* marks the source's active call; other numbers are inactive results; u = inconclusive; x = not tested or not shown; ! = not confirmed by another sample; [ ] = dose if it differs, or a comment. Most compounds without a hit are left out; they make up all but 1.2% or so of the library.

SMILES | RGS16-Gao | Avidin fluor | RGS7-Gao reg | RGS4-Gao reg | RGS8-Gao reg | GSH bead fluor
O=C(C1CCN(S(=O)(=O)c2cccc3cccnc23)CC1)N1CCN(c2ccccc2)CC1 | 189.3 | 3 | 100.1 | 105.3 | 122.3 | 12
Cc1ccc[n+](-c2nc3ccccc3nc2C(=C=[N-])C#N)c1 | 82.2 | 61*! | u | 110.7 | 82.8 | 11
CC(C)(C)Nc1cccccc1=O | 102.8 | 66* | 121.6 | 105.0 | 100.6 | 38
Cc1ccc(-c2nc3cccnc3s2)cc1NS(C)(=O)=O | -19.1* | -2 | -31.0* | -22.3* | 2.3* | 18
S=C(NCc1ccc2[nH]c3c(c2c1)CCCC3)Nc1ccccc1 | 55.3 | 3 | 50.3 | 49.1* | 70.0 | 17
COCCCNC(=S)Nc1cccc2ncccc12 | 96.5 | 5 | 94.5 | 96.7 | 98.4 | 10
COc1ccc(OCC(=O)Nc2ccccc2OC(F)F)cc1 | 99.2 | 8 | 102.3 | 102.3 | 102.6 | 56
CCCn1cc(S(=O)(=O)CC(=O)Nc2ccc(OC)cc2OC)c2ccccc21 | 92.7 | 5 | 91.5 | 83.5 | 95.2 | 130*
CC1(C)C(=O)OC(/C=C\c2cccc([N+](=O)[O-])c2)C(C)(C)C1=O (configuration not stated) | 102.2 | 7 | u | 101.5 | 101.1 | 14
Cc1cccc(N2CC(c3nc4ccccc4[nH]3)CC2=O)c1 (configuration not stated) | 104.5 | 10 | u | 105.9 | 104.2 | 21
COc1cc(C(=O)NCCc2ccc3c(c2)OCCO3)ccc1OCC(=O)N1CCOCC1 | 115.3 | 68* | 119.3 | 107.2 | 103.2 | 18
CSCC[C@H](NC(=O)OC(C)(C)C)c1nnc(SCC=C(C)C)o1 | 101.3 | 8 | 100.5 | 100.2 | 100.5 | 267*
NC(=S)n1[nH]c(-c2ccc([N+](=O)[O-])cc2)c(N=Nc2ccccc2[N+](=O)[O-])c1=O | 104.1 | 9 | 104.9 | 98.6 | 102.3 | 453*
OCCC1CN(Cc2cc(F)ccc2-n2cccn2)CCN1Cc1ccc(F)cc1 (configuration not stated) | 106.1 | 5 | u | 99.2 | 101.9 | x
CCOc1ccc2[nH]c(=S)[nH]c2c1 | 103.0 | 15 | 104.8 | 101.0 | 101.0 | 27
CCN(CC)CCN1C(=O)c2ccccc2NC1c1ccc(F)cc1 (configuration not stated) | 102.0 | 37 | 99.8 | 98.9 | 100.7 | 25
COC(=O)C1=C(C)OC(N)=C(C#N)C1c1ccsc1 (configuration not stated) | 117.3 | 8 | 110.2 | 117.0 | 105.7 | 89*
CC(=O)N(c1ccccc1C)C1CCCC1 | 105.0 | 2 | 100.1 | 101.1 | 102.1 | 6
O=C(CSc1nc(-c2ccco2)cc(C(F)(F)F)n1)Nc1cccnc1 | 108.0 | 59* | 123.8 | 98.3 | 104.7 | 62
CCCc1cc(=O)[nH]c(SCC(=O)Nc2ccc(OC(F)F)cc2)n1 | 103.0 | 7 | 103.2 | 102.9 | 103.1 | 260*
COc1cc(/C=N\NC(=O)c2ccccc2F)ccc1Oc1ccc([N+](=O)[O-])cn1 | 114.8 | 23 | u | 114.3 | 105.2 | x
COCc1cc(CN2CCCC2)c(O)c2ncccc12 | 101.3 | 66* | 113.6 | 104.0 | 100.8 | 14
CCOc1ccccc1NC(=O)N1C2CCCC1CC(NC(=O)C1CC1)C2 (configuration not stated) | 98.0 | 8 | 101.0 | 100.7 | 101.5 | 96*
CCN1CCCc2cc(CN(CCN3CCOCC3)C(=S)Nc3cccc(OC)c3)ccc21 | 99.0 | 5 | 103.0 | 102.5 | 104.0 | 10
C(=N\c1nc2ccccc2n1CCN1CCCCC1)/c1cccs1 | 73.0 | 5 | 107.7 | 105.8 | 103.5 | 270*
SMILES | RGS16-Gao | Avidin fluor | RGS7-Gao reg | RGS4-Gao reg | RGS8-Gao reg | GSH bead fluor
COc1cc(/C=N\Nc2ccc([N+](=O)[O-])cc2)ccc1OCC(=O)Nc1ccc(C)c(C)c1 | 103.4 | 61* | 95.1 | 92.3 | 100.2 | 13
Cc1cc2oc(=O)cc(Cn3ccnc3)c2cc1C | 102.5 | 8 | 96.5 | 102.6 | 98.5 | 273*
CCOC(=O)N/N=C\c1ccc(-c2cccc(C(F)(F)F)c2)o1 | 99.8 | 6 | 104.3 | 102.6 | 102.8 | 12
Cc1ccc(/C(=N/Nc2nc3ccccc3s2)C2=C(O)c3ccccc3C2=O)cc1 | 116.0 | 24 | 102.5 | 102.0 | 107.5 | 10
Cc1cc(OC(=O)c2ccc(S(=O)(=O)N3CCCCC3)cc2)c([N+](=O)[O-])c(=O)[nH]1 | 107.5 | 10 | 102.3 | 95.2 | 103.0 | 11
CCC(=O)O/N=C(\N)c1ccc(Oc2cc(C)c(Cl)c(C)c2)c([N+](=O)[O-])c1 | 90.4 | 9 | u | 86.3 | 99.0 | x
Cc1ccc(C(=O)Nc2ccc(CC(=O)O)cc2)o1 | 97.4 | 6 | 97.7 | 97.1 | 100.0 | 254*
O=c1[nH]c(CSc2nc3ccccc3o2)nc2c1cnn2-c1ccccc1 | 106.4 | 8 | 100.5 | 100.9 | 103.4 | 255*
COc1ccc(N=c2scc(C)n2CCCN2CCCC2=O)cc1 | 99.4 | 13 | u | 98.5 | 99.5 | 11
CCOC(=O)Cc1csc(NC(=O)NC2(C(F)(F)F)Oc3ccc(Cl)cc3O2)n1 (configuration not stated) | 93.3 | 6 | 93.6 | 95.2 | 97.0 | 251*
COc1cccc(-c2nc(-c3ccc(Br)o3)no2)c1 | 102.4 | 7 | u | 104.0 | 102.0 | x
Cn1cc(Cl)c(-c2n[nH]c(=S)n2C2CCCCC2)n1 | 95.5 | 3 | 109.5 | 102.5 | 97.4 | 21
COC(=O)CCCCCCCCC(O)CN1CCCCC1 (configuration not stated) | 93.0 | 2 | 102.0 | 99.9 | 97.3 | 6
O=C(O)Cn1ncc2c1-c1ccoc1CC2 | 106.1 | 7 | 105.2 | 106.2 | 103.1 | 24
CCN1C(=O)S/C(=C/c2ccsc2)C1=O | 105.1 | 52* | 106.1 | 98.8 | 104.1 | 26
COc1ccccc1C(=O)Nc1nnc(SCC(=O)Nc2ccc3c(c2)oc2ccccc23)s1 | 110.5 | 14 | 102.3 | 100.0 | 102.5 | 811*
O=c1c2ccccc2nc(SCc2cccc(F)c2)n1Cc1ccco1 | 109.0 | 72* | 122.4 | 107.8 | 99.8 | 25
Cc1ccc(NC(=O)c2ccccc2CCc2ccccc2)c(C)c1 | 102.7 | 56* | 122.2 | 102.4 | 99.7 | 33
Cn1c(=O)[nH]c(=O)c2[nH]c(NCCCN3CCOCC3)nc21 | 120.6 | 48* | 105.4 | 109.1 | 94.9 | 26
COc1ccccc1CNC(=O)C1CC(c2ccccc2[N+](=O)[O-])=NO1 (configuration not stated) | 101.5 | 49* | 107.3 | 99.3 | 98.6 | 11
COCC(C)n1c(SCc2ccc(OC)c(F)c2)nc2ccccc2c1=O (configuration not stated) | 117.7 | 22 | 103.8 | 107.0 | 110.0 | 15
O=C(CSc1n[nH]c(-c2ccccc2O)n1)N1CCOCC1 | 101.9 | 3 | 101.6 | 101.0 | 97.6 | 11
O=C(c1cccc(F)c1)N1CCN(C2CCCCC2)CC1 | 101.1 | 6 | 94.5 | 96.6 | 99.0 | 269*
CCn1c(=O)c(C(=O)Nc2nc3ccccc3[nH]2)c(O)c2ccccc21 | 108.4 | 4 | 105.6 | 105.0 | 103.5 | 114*
